Results as given in the supplement of paper PMC12494721.
Structures can show the parent of a compound that is named as a salt.

Assays:
Conditions in all cases: incubation time: 27 h, anaerobic, 37 °C;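 for the amine columns active = adjusted P below 0.05 in both replicates with a change the same way and a mean fold change under 0.8 or over 1.25; inactive = the rest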
[1] = system: Clostridium sporogenes DSM 1664; test: growth (OD595) fold change vs plate DMSO controls (fold change (ratio)); higher = more growth
How it was run: (§1)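 Growth is expressed as the fold change relative to the median of the DMSO control wells on each plate. Cultures in mGAM were grown anaerobically in 96-well plates for 27 h at 37 °C, shaken, and read at 595 nm. Readings were blank-subtracted, corrected for compound background with 20 µM compound solutions in water, and converted to OD with a calibration factor of 5. Fold changes above 1.5 were set to NA, and each value is the mean of 2 biological replicates.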

[2] = system: Escherichia coli IAI1; test: as above
How it was run: as §1

[3] = system: Klebsiella aerogenes DSM 30053; test: as above
How it was run: as §1

[4] = system: Ruminococcus gnavus DSM 108212; test: as above
How it was run: as §1

[5] = system: Klebsiella aerogenes DSM 30053; test: fold change of Histamine concentration vs plate DMSO controls (fold change (ratio)); higher = more amine produced, active = hit call of the paper (significant change in both replicates, either direction)
How it was run: (§2)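 Using LC–triple-quadrupole MS with dynamic MRM, amines were quantified against external calibration curves and corrected for drift within each batch. Samples were whole anaerobic mGAM cultures of four gut strains, grown 27 h at 37 °C from OD 0.1 before 1:1 dilution, extracted with cold acetonitrile/methanol containing 0.1% formic acid and centrifuged. Compounds were present at 20 µM final (sweeteners at 50 µM final). The numbers are fold changes versus plate DMSO controls, each the mean of 2 biological replicates.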

[6] = system: Clostridium sporogenes DSM 1664; test: fold change of Tryptamine concentration vs plate DMSO controls (fold change (ratio)); higher = more amine produced, active = hit call of the paper (significant change in both replicates, either direction)
How it was run: as §2

[7] = system: Ruminococcus gnavus DSM 108212; test: as above
How it was run: as §2

[8] = system: Escherichia coli IAI1; test: fold change of Putrescine concentration vs plate DMSO controls (fold change (ratio)); higher = more amine produced, active = hit call of the paper (significant change in both replicates, either direction)
How it was run: as §2

[9] = system: Klebsiella aerogenes DSM 30053; test: as above
How it was run: as §2

[10] = system: Escherichia coli IAI1; test: fold change of Cadaverine concentration vs plate DMSO controls (fold change (ratio)); higher = more amine produced, active = hit call of the paper (significant change in both replicates, either direction)
How it was run: as §2

[11] = system: Klebsiella aerogenes DSM 30053; test: as above
How it was run: as §2

[12] = system: Ruminococcus gnavus DSM 108212; test: fold change of 2-Phenylethylamine concentration vs plate DMSO controls (fold change (ratio)); higher = more amine produced, active = hit call of the paper (significant change in both replicates, either direction)
How it was run: as §2

SMILES	growth [1]	growth [2]	growth [3]	growth [4]	fold change of Histamine concentration [5]	fold change of Tryptamine concentration [6]	fold change of Tryptamine concentration [7]	fold change of Putrescine concentration [8]	fold change of Putrescine concentration [9]	fold change of Cadaverine concentration [10]	fold change of Cadaverine concentration [11]	fold change of 2-Phenylethylamine concentration [12]
N=c1nc(N2CCCCC2)cc(N)n1O [Minoxidil] (20 µM)	0.888	0.963	1.03	0.722	0.98 (inactive)	0.937 (inactive)	1.01 (inactive)	0.982 (inactive)	0.987 (inactive)	0.995 (inactive)	1.01 (inactive)	1.05 (inactive)
Nc1ccc(S(=O)(=O)Nc2cnc3ccccc3n2)cc1 [Sulfaquinoxaline sodium salt] (20 µM)	1.03	1.01	0.991	0.994	1.04 (inactive)	0.987 (inactive)	0.985 (inactive)	0.911 (inactive)	1.02 (inactive)	1.01 (inactive)	0.991 (inactive)	0.981 (inactive)
Cn1c(=O)c2c(ncn2C)n(C)c1=O [Caffeine] (20 µM)	1.15	0.986	0.977	0.963	1.07 (inactive)	0.982 (inactive)	1.06 (inactive)	0.987 (inactive)	0.997 (inactive)	1.03 (inactive)	0.987 (inactive)	1.06 (inactive)
Cc1c(C(=O)NN2CCCCC2)nn(-c2ccc(Cl)cc2Cl)c1-c1ccc(Cl)cc1 [Rimonabant] (20 µM)	0.981	0.979	1	1.04	1.03 (inactive)	0.906 (inactive)	0.897 (inactive)	1.01 (inactive)	1.02 (inactive)	1.04 (inactive)	0.998 (inactive)	0.841 (inactive)
O=C(NC1CCN(CCCCC2(C(=O)NCC(F)(F)F)c3ccccc3-c3ccccc32)CC1)c1ccccc1-c1ccc(C(F)(F)F)cc1 [Lomitapide] (20 µM)	1.1	1	1.06	1.07	0.938 (inactive)	1.01 (inactive)	0.709 (active)	1.02 (inactive)	1.01 (inactive)	1.04 (inactive)	1.01 (inactive)	0.847 (inactive)
CN(C)CCCN1c2ccccc2Sc2ccc(Cl)cc21 [Chlorpromazine hydrochloride] (20 µM)	0.986	1.21	1.03	1.29	0.88 (inactive)	1.06 (inactive)	0.908 (inactive)	1.14 (inactive)	0.959 (inactive)	0.934 (inactive)	1.01 (inactive)	0.935 (inactive)
COc1ccc(CCC(=O)c2c(O)cc(O[C@@H]3O[C@H](CO)[C@@H](O)[C@H](O)[C@H]3O[C@@H]3O[C@@H](C)[C@H](O)[C@@H](O)[C@H]3O)cc2O)cc1O [Neohesperidin Dihydrochalcone (Nhdc)] (50 µM)	1.25	0.987	1.01	1.05	1.02 (inactive)	1.01 (inactive)	0.995 (inactive)	1.01 (inactive)	1.02 (inactive)	0.96 (inactive)	0.99 (inactive)	0.961 (inactive)
CC[C@H](C)[C@H](NC(=O)[C@H](Cc1ccc(O)cc1)NC(=O)[C@@H](NC(=O)[C@H](CCCN=C(N)N)NC(=O)[C@@H](N)CC(=O)O)C(C)C)C(=O)N[C@@H](Cc1cnc[nH]1)C(=O)N1CCC[C@H]1C(=O)N[C@@H](Cc1ccccc1)C(=O)O [Angiotensin II (Human) Trifluoroacetic acid salt] (20 µM)	1.02	1.03	0.987	0.979	1.01 (inactive)	1.07 (inactive)	1.09 (inactive)	0.966 (inactive)	0.983 (inactive)	0.934 (inactive)	0.994 (inactive)	1.14 (inactive)
C=C1c2c(Cl)ccc(O)c2C(O)=C2C(=O)[C@]3(O)C(O)=C(C(N)=O)C(=O)[C@@H](N(C)C)[C@@H]3[C@@H](O)[C@H]12.O=C(O)c1cc(S(=O)(=O)O)ccc1O [Meclocycline sulfosalicylate] (20 µM)	0.0138	0.000715	0.0719	0.113	0.0573 (active)	0.0133 (active)	0.0772 (active)	0.14 (active)	0.444 (active)	0.447 (active)	0.514 (active)	0.11 (active)
CC#CCn1c(N2CCC[C@@H](N)C2)nc2c1c(=O)n(Cc1nc(C)c3ccccc3n1)c(=O)n2C [Linagliptin] (20 µM)	1.01	1.03	0.993	0.856	1.08 (inactive)	1.07 (inactive)	1.02 (inactive)	1.01 (inactive)	1.02 (inactive)	0.983 (inactive)	0.996 (inactive)	0.997 (inactive)
CCN(CC)CCCC(C)Nc1ccnc2cc(Cl)ccc12 (stereo not drawn) [Chloroquine diphosphate] (20 µM)	1.07	0.965	0.996	0.941	1.04 (inactive)	1.1 (inactive)	1.03 (inactive)	0.939 (inactive)	1.02 (inactive)	0.962 (inactive)	0.985 (inactive)	1.02 (inactive)
Oc1ccc2ccccc2c1N=Nc1ccccc1 [Sudan I (1-phenylazo-2-hydroxynaphthalene)] (20 µM)	0.978	1.06	1.08	1.12	0.924 (inactive)	0.919 (inactive)	1.04 (inactive)	0.952 (inactive)	0.893 (inactive)	0.915 (inactive)	1.08 (inactive)	1.07 (inactive)
CCN(CC)CCNC(=O)c1cc(S(C)(=O)=O)ccc1OC [Tiapride hydrochloride] (20 µM)	0.729	0.484	0.715	0.09	0.997 (inactive)	0.999 (inactive)	1 (inactive)	1.01 (inactive)	0.992 (inactive)	1.03 (inactive)	1 (inactive)	0.956 (inactive)
OC[C@@H](O)[C@@H](O[C@H]1O[C@H](CO)[C@@H](O)[C@H](O)[C@H]1O)[C@H](O)[C@@H](O)CO [Maltitol] (50 µM)	1	0.988	1.02	0.976	1 (inactive)	1.01 (inactive)	0.988 (inactive)	1.05 (inactive)	1.02 (inactive)	1.04 (inactive)	1.01 (inactive)	0.941 (inactive)
COc1cc(/C=C/C(=O)N2CCN(CC(=O)N3CCCC3)CC2)cc(OC)c1OC [Cinepazide maleate] (20 µM)	1.13	1.06	1.02	1.02	1.03 (inactive)	1.07 (inactive)	1.1 (inactive)	1.01 (inactive)	0.911 (inactive)	0.933 (inactive)	1.06 (inactive)	1.14 (inactive)
CC(=O)Nc1c(I)c(NC(C)=O)c(I)c(C(=O)O)c1I [Diatrizoic acid dihydrate] (20 µM)	1.28	1.05	1.01	0.851	1.03 (inactive)	0.947 (inactive)	1.05 (inactive)	1.07 (inactive)	0.983 (inactive)	1.01 (inactive)	0.988 (inactive)	1.01 (inactive)
CN[C@@H]1[C@H](O[C@H]2[C@H](O[C@H]3[C@H](O)[C@@H](O)[C@H](N=C(N)N)[C@@H](O)[C@@H]3N=C(N)N)O[C@@H](C)[C@]2(O)C=O)O[C@@H](CO)[C@H](O)[C@H]1O [Streptomycin sulfate] (20 µM)	0.95	0.989	0.957	1.15	0.988 (inactive)	1.12 (inactive)	1.02 (inactive)	0.983 (inactive)	1 (inactive)	1.03 (inactive)	0.977 (inactive)	0.994 (inactive)
CCCCCCOc1ccccc1C(N)=O [Exalamide] (20 µM)	1.34	0.997	1.03	1.23	0.934 (inactive)	0.949 (inactive)	0.95 (inactive)	0.952 (inactive)	1.01 (inactive)	1.03 (inactive)	0.997 (inactive)	0.936 (inactive)
O=C(O)Cc1sc(-c2ccccc2)nc1-c1ccc(Cl)cc1 [Fentiazac] (20 µM)	1.09	1.06	1.06	0.808	0.945 (inactive)	0.999 (inactive)	0.966 (inactive)	1.04 (inactive)	0.971 (inactive)	0.966 (inactive)	1.03 (inactive)	1.06 (inactive)
CC(C(=O)O)c1ccc2c(c1)Cc1cccnc1O2 (stereo not drawn) [Pranoprofen] (20 µM)	1.01	1.06	1.03	0.92	0.978 (inactive)	0.985 (inactive)	0.95 (inactive)	0.95 (inactive)	1.01 (inactive)	0.993 (inactive)	1.01 (inactive)	0.94 (inactive)
CC=C(C)C(=O)OC1C(OC(C)=O)C2(CO)C(O)CC3(C)C(=CCC4C5(C)CCC(OC6OC(C(=O)O)C(OC7OC(CO)C(O)C(O)C7O)C(O)C6OC6OC(CO)C(O)C(O)C6O)C(C)(CO)C5CCC43C)C2CC1(C)C (stereo not drawn) [Beta-Escin] (20 µM)	0.94	1	1.01	1.01	1.01 (inactive)	0.988 (inactive)	0.982 (inactive)	0.986 (inactive)	0.994 (inactive)	1.01 (inactive)	1 (inactive)	0.953 (inactive)
CO[C@@]1(NC(=O)C2SC(=C(C(N)=O)C(=O)O)S2)C(=O)N2C(C(=O)O)=C(CSc3nnnn3C)CS[C@@H]21 (stereo partly drawn) [Cefotetan] (20 µM)	0	0.0332	0.987	1.17	0.528 (active)	0.0152 (active)	1.08 (inactive)	0.606 (inactive)	0.978 (inactive)	2.18 (active)	1.1 (inactive)	1.1 (inactive)
CN(C)CCC[C@@]1(c2ccc(F)cc2)OCc2cc(C#N)ccc21 [Escitalopram oxalate] (20 µM)	0.99	0.986	1.11	0.828	1.02 (inactive)	0.971 (inactive)	1.01 (inactive)	1.01 (inactive)	1.02 (inactive)	0.993 (inactive)	1.02 (inactive)	0.965 (inactive)
COc1cc2nc(N(C)CCCNC(=O)C3CCCO3)nc(N)c2cc1OC (stereo not drawn) [Alfuzosin hydrochloride] (20 µM)	0.976	1.01	1.01	1.31	0.953 (inactive)	1 (inactive)	1.04 (inactive)	0.976 (inactive)	0.99 (inactive)	1.01 (inactive)	1.04 (inactive)	1.04 (inactive)
